AI-2 QS modul = Vibrio harveyi AI-2 quorum sensing modulation; Vibrio harveyi JMH597 AI-2 luminescence/OD600 ratio, 9 h; active compounds read low; strain lacks LuxN and CqsS sensors; 0 = neutral-control median; activity change, % at 7.5 µM; actives 0.4% (n = 300,000); AID 2094; in the data active means activity change below about -75%, passing the limit was not always enough;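 further: luminescence divided by OD600 gain over 9 h not by final OD600 alone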
Mot1-301 SUMO = inhibitors of SUMOylation pathway: yeast Mot1-301 growth rescue | S. cerevisiae Mot1-301 growth rescue, ATP luminescence, 38.5C; percent above DMSO median, 100 means doubled | growth rescue, % at 18.8 µM | actives 1% (n = 320,000) | AID 2716;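 active means every valid replicate shows activation above 250% relative to neutral control wells; inactive means the rest, any valid replicate at or below 250%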;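 further: OY570 slx delta 5 strain wells were the positive control but not used for scaling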
HIF activator = HIF pathway transcriptional activation | U2OS HRE-luciferase reporter, luminescence; normalized: DMSO 0%, desferrioxamine 100% | activation, % at 7.5 µM (by protocol) | actives 0.32% (n = 300,000) | AID 1910;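 active means mean activation of at least 10% of the iron chelator positive control signal, with at least half of replicates also reaching 10%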
ALR H2O2 inh = human ALR oxidase inhibition via reduced H2O2; P55789; actives 3.8% (n = 290,000); inhibition, % (no concentration beside the values); purified ALR, DTT oxidation, H2O2 HRP-luminol luminescence;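 active means mean replicate inhibition above about 79%, with every replicate also reaching it, limit read from the data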
Target sequence (P55789 whole entry, looked up): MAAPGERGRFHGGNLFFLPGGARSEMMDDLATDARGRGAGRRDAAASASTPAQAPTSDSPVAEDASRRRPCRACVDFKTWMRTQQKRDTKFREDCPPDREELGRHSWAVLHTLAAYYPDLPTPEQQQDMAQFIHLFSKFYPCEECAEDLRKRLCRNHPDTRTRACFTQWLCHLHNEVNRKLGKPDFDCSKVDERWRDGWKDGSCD
* hit, by the source's call; i = inactive; / = no result given; ! = repeats disagree. Most compounds without a hit are left out; they make up all but 4.8% or so of the library.

SMILES | AI-2 QS modul | Mot1-301 SUMO | HIF activator | ALR H2O2 inh
CN(C)c1ccc(-c2nc3ccccc3n2C)cc1 | 4 | -12 | -2 | 91*
CCOC(=O)[C@@H]1[C@H]2COc3ccc(Br)cc3[C@@H]2N2C(=O)N(c3ccc(C(F)(F)F)cc3)C(=O)[C@]12C | 34 | -2 | -3 | /
CC(C)(C)OC(=O)N1CCC(NC(=O)c2ncn(Cc3ccccc3)c2C(=O)NC2CCN(C(=O)OC(C)(C)C)CC2)CC1 | / | 18 | / | -3
O=C(NNc1nc2c(F)cc(F)cc2s1)C1COc2ccccc2O1 (stereo unspecified) | 18 | 77 | -1 | /
FC(F)(F)c1cnc(NNC(=S)Nc2ccc(Cl)cc2)c(Cl)c1 | 22 | 1 | 0 | 98*
Cc1ccccc1S(=O)(=O)N1[C@@H](c2ccc(Cl)cc2)C(C(=O)O)=CC[C@H]1c1ccc(Cl)cc1 | / | 112 | / | 14
Cc1cc(C)c(NC(=O)C2CC(=O)N(C3CCCC3)C2)c(C)c1 (stereo unspecified) | / | 4 | / | -2
Cc1ccc(C)c(NCc2n[nH]c(=S)n2-c2ccccc2)c1 | 30 | -9 | 0 | 86*
O=C(c1ccc2c(c1)N(Cc1ccc(F)cc1)CCS2)N1CCOCC1 | 5 | -6 | 0 | 99*
Nc1c(C=C2C=CC(=O)C=C2)c(=O)nc2sc(CC(=O)N3CCCCC3)nn12 | 14 | -21 | 0 | /
CC1CCN(CC(=O)Nc2ccc(N3CCCCCC3)cc2)CC1 | -12 | -18 | 0 | 98*
CCOc1ccc(NC(=O)CSc2nc(=O)n(CCCN3CCOCC3)c3c2CCC3)cc1 | 2 | -12 | -1 | 97*
O=S(=O)(c1ccc(Cl)c(NC(=S)N/N=C/c2c(F)cccc2F)c1)N1CCOCC1 | 2 | -2 | 0 | -2
Cc1sc2ncnc(N3CCC(C(=O)NNC(=O)COc4ccccc4Cl)CC3)c2c1C | -5 | -9 | 0 | 11
CC(C)CCC(=O)N1CCOC1=O | -4 | 5 | 0 | 0
CCOc1ccc(NC(=O)N(CCN2CCOCC2)Cc2ccc3c(c2)CCCN3CC)cc1 | 76 | -2 | 0 | 100*
COc1cc(CO)c(Br)cc1OCC(N)=O | 16 | 70 | 0 | 0
CC1C/C(=N/Nc2nc3ccccc3[nH]2)CC(C)(C)C1 (stereo unspecified) | 14 | 3 | 3 | 99*
CN(C)c1cc(-c2cccc(C(F)(F)F)c2)oc(=O)c1Cl | 30 | 148 | -1 | 0
O=C(NCCCN1CCOCC1)c1cc(-c2cccs2)on1 | -2 | -8 | 20* | -5
O=C(Nc1nc2c(s1)CCCC2)c1ccc(Br)s1 | 6 | 21 | 2 | 98*
COc1cccc(-n2cnnc2SC(C)C(=O)NC2CCCC2)c1 (stereo unspecified) | / | 79 | / | -4
O=C(CSc1n[nH]c(-c2ccc(Br)cc2)n1)N1CCOCC1 | / | -32 | / | 15
Cc1ccc(C(=O)Sc2cccccc2=O)cc1 | 11 | 25 | 6 | 99*
CC(C)C(=O)n1nc(-c2cccnc2)nc1NCc1cccs1 | 8 | -8 | -1 | 97*
SMILES | AI-2 QS modul | Mot1-301 SUMO | HIF activator | ALR H2O2 inh
O=C(NCCc1ccccc1)C1CCN(S(=O)(=O)N2CCC3(CC2)OCCO3)CC1 | 14 | -18 | 0 | -17
Cn1cc(-c2ccccc2C(=O)O)c(=O)c2cc(Cl)ccc21 | 12 | 363 | -4 | /
Cc1[nH]c(=S)sc1Cc1ccc(Cl)c(Cl)c1 | -7 | -1 | 0 | 96*
CCN1C(=S)SC(=O)C1=C1C=C(C)N(CCO)C(C)=C1 | 2 | 7 | 2 | 99*
c1ccc(-c2nnc(CN3CCN(c4ccccc4)CC3)o2)cc1 | 9 | -4 | 0 | 98*
NC(=S)NNc1ccnc2cc(Cl)ccc12 | 24 | 14 | -1 | 103*
c1ccc(-c2nc(CSc3n[nH]c(-c4cccs4)n3)cs2)cc1 | 14 | 19 | 0 | 98*
CCN(CC)CCNC(=O)c1c(O)c2c([nH]c1=O)CCCC2 | 18 | -4 | / | -2
COc1ccc(-c2csc(Cc3nnc4n3CCCCC4)n2)cc1OC | 6 | 298 | 0 | 98*
O=C(NCc1ccccc1C(F)(F)F)C1CCC(=O)N(CCCc2ccccc2)C1 (stereo unspecified) | 14 | -11 | 0 | -12
CN(C)c1ccc(NC(=O)CSc2nnc(-c3cccs3)n2Cc2ccco2)cc1 | 38 | -6 | 0 | 99*
COc1ccc(-n2c(SCC(=O)Nc3ccccc3)nnc2-c2ccoc2C)cc1 | 3 | 11 | 0 | 96*
Cn1c(CNC(=O)C(Cc2ccccc2)NC(=O)c2ccccc2F)cc(=O)n(C)c1=O (stereo unspecified) | 5 | -8 | -1 | 1
Cc1cccc(OCC(=O)N(Cc2ccco2)C2CCS(=O)(=O)C2)c1C (stereo unspecified) | 16 | -10 | 0 | -9
CCc1ccc(NC(=O)N2CCN(C(=O)C3CCCO3)CC2)cc1 (stereo unspecified) | -11 | -11 | 0 | -3
O=C(CN1CCOc2ccccc21)NCc1ccco1 | 3 | -7 | 0 | 51
Cc1cc2c(N=O)c(NO)ccc2[nH]1 | 63 | -7 | 6 | 79*
O=C(CSC1=NS(=O)(=O)c2cc(F)ccc2N1)NCc1ccccc1Cl | 28 | 4 | 0 | 4
COc1ccc(C(=O)NC2CCCc3ccccc32)cc1OC1CCN(C(C)=O)CC1 (stereo unspecified) | -1 | 1 | 0 | -11
Cc1ccc(OC(=S)Nc2ccc(O)cc2)cc1 | / | 1 | / | 99*
COc1ccc(NC(=O)CSc2nc(-c3ccco3)nc3cc(=O)[nH]n23)cc1Cl | -11 | -9 | 0 | 99*
O=C(Nc1ccc(N2CCOCC2)cc1N1CCOCC1)c1ccc(Br)cc1 | 28 | -4 | -1 | -9
CC1CCCC2(C1)NC(=S)N(c1ccccc1)N2 (stereo unspecified) | 3 | 122 | 0 | 43
Cc1ccc(C2(C)NC(=O)N(CC(=O)NCCC3=CCCCC3)C2=O)cc1 (stereo unspecified) | -74 | / | 0 | 10
O=C(Nc1cccc(-c2nn[nH]n2)c1)c1cccs1 | 18 | -10 | 0 | -2
SMILES | AI-2 QS modul | Mot1-301 SUMO | HIF activator | ALR H2O2 inh
Cc1cc2[nH]c(=O)c(=O)[nH]c2cc1S(=O)(=O)Nc1cccc(C)c1C | 39 | 2 | 0 | 1
CCOc1cc(/C=N/NC(=O)c2c(-c3ccccc3)noc2C)ccc1O | 7 | 3 | 100* | 96*
O=C(NCCc1ccccc1)c1coc(=O)c(Br)c1 | -59 | 11 | 4 | -9
CCN(C(=O)CSc1ncccn1)c1cccc2ccccc12 | / | 2 | / | /
COc1cccc(/C=C2/C(=O)NN(c3ccc(C)c(C)c3)C2=O)c1 | 3 | 7 | 1 | 99*
Cc1ccccc1C(=O)Nc1ccc(C(=O)N/N=C/c2ccc(O)cc2)cc1 | 39 | -14 | 0 | 95*
O=C(Cn1cccc1C(=O)c1ccccc1)NCCc1ccc(Cl)cc1 | 13 | 314* | 1 | -2
